Compound activity as filed in PubChem BioAssay.
Shown are actives, neighbours in structure and some others; about 7% of the full set was active somewhere.
PI5P4K alpha inh: PI5P4K alpha (human) kinase inhibition | PI5P4Kalpha enzyme, ADP-Glo luminescence, 60 min; active compounds read low | max response, % | P48426 | actives 1.2% (n = 330,000); active means max response of -50% or lower; inconclusive means between -30% and -50%; inactive means -30% or higher; further: value at the top dose of about 77 µM; on the % scale 0 is the no-effect control and ±100 the full control effect
Target sequence (P48426 whole entry, looked up): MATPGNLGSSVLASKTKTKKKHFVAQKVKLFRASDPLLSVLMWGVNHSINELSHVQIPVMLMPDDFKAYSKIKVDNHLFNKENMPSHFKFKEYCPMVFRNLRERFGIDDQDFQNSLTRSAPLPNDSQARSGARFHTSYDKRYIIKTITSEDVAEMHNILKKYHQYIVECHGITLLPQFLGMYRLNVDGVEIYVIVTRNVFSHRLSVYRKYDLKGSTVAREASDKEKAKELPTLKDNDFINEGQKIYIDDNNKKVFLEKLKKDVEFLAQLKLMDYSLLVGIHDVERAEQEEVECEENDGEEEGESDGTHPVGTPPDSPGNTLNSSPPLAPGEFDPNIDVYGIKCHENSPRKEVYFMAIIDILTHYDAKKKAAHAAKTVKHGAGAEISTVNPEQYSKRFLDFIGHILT
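Reactions run in 0.038 M HEPES pH 7.4, 0.28 mM EGTA, 0.1% CHAPS and 5% DMSO, with PI5P4Kalpha, substrate, compound and 5 microM ATP final, one hour at room temperature. Readout is ADP-Glo luminescence.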
BAZ2B block: blocks human BAZ2B. Q9UIF8. AlphaScreen BAZ2B-H3K14Ac peptide displacement. Potency, µM (series often up to 114 µM), for the others: at the top dose activity change, negative = inhibition, hits mostly inhibitors. actives 4.4% (n = 360,000); further: potency means the concentration at half of the fitted maximal effect; on the % scale 0 is the no-effect control and ±100 the full control effect; nearly all actives have a fitted effect of over 60% in size
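In this displacement format the biotinylated H3(5-23) peptide acetylated at Lys14 serves as ligand at 50 nM, with BAZ2B at 50 nM in PBS pH 7.4 containing 0.01% Tween-20. Donor and acceptor beads are 10 ug/mL final.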
HP1b chromo inh: blocks HP1-beta chromodomain binding to methylated histone tails. actives 0.56% (n = 390,000). Potency, µM (highest dose often 114 µM), for inactives: at the top dose activity change, negative = inhibition, hits mostly inhibitors. P83916. AlphaScreen HP1-beta / biotin-H3K9me3 peptide binding; further: potency means the concentration at half of the fitted maximal effect; nearly all actives have a fitted effect of over 70% in size
Target sequence (P83916 whole entry, looked up): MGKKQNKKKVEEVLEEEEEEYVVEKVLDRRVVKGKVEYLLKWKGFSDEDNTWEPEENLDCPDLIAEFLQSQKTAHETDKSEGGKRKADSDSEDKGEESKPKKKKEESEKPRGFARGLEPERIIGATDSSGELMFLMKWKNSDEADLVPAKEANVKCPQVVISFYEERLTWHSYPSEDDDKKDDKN
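HP1-beta protein (50 nM final) preincubated 30 min at room temperature with biotinylated H3(1-18)K9me3 peptide (50 nM) in PBS pH 7.4, 0.01% Tween-20, then compound added for 30 min. AlphaScreen streptavidin donor/nickel chelate acceptor beads (10 ug/mL final), 30 min dark, luminescence read.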
PLK1 PBD inh: blocks phosphopeptide binding to human PLK1 polo-box domain | P53350 | Plk1 PBD binding of FITC phosphopeptide, fluorescence polarization | Potency, µM, for inactives: max response, negative = inhibition, actives largely listed as inhibitors | actives 2.8% (n = 360,000) | AID 720504; further: potency means the concentration at half of the fitted maximal effect; series mostly up to about 57 µM; on the % scale 0 is the no-effect control and ±100 the full control effect; nearly all actives have a fitted effect of over 65% in size
KAT2A inh: blocks human GCN5L2 histone acetyltransferase. GCN5L2 HAT assay, ThioGlo1 CoA-SH fluorescence. actives 0.21% (n = 390,000). Potency, µM (top dose mostly 58.9 µM), without a hit: at the top dose activity change, negative = inhibition, usual class: inhibitors. AID 504327; further: potency means the concentration at half of the fitted maximal effect; on the % scale 0 is the no-effect control and ±100 the full control effect
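Fluorescence readout, Ex340nm/Em540nm: ThioGlo1 (50uM final) reacts with free CoA thiol released as 20nM GCN5L2 acetylates H3(1-25) peptide (75uM) using acetyl-CoA (70uM). Compound and enzyme sat 15 min beforehand; 20 min room-temperature reaction.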
JMJD2A Tudor: blocks the human JMJD2A Tudor domain; actives 4.4% (n = 390,000); Potency, µM (titrated, usually from 114 µM), inactives show top-dose activity change, negative = inhibition, hits mostly inhibitors; AlphaScreen JMJD2A-Tudor / H3K4me3 peptide binding; AID 504339; further: potency means the concentration at half of the fitted maximal effect; on the % scale 0 is the no-effect control and ±100 the full control effect; nearly all actives have a fitted effect of over 50% in size
An asterisk follows results filed as active; ? = inconclusive; / = no result shown; ! = a repeat was not active; [ ] = another dose, or the depositor's remark. Unless noted, the call rests on the fitted dose curve; in most records, active means well fitted curve in the direction sought with a large enough effect; inconclusive means small, poorly fitted or top-dose-only effect, or another doubt; inactive means no such curve, though single readings can be large; an effect the other way counts as inactive or inconclusive.

SMILES | PI5P4K alpha inh | BAZ2B block | HP1b chromo inh | PLK1 PBD inh | KAT2A inh | JMJD2A Tudor
S=c1nc(C2CC2)[nH]c2ccccc12 | ? | -6% | -10% | 24µM* | -17% | ?
COc1cc(/C=C2/SC(=S)N(CC(=O)O)C2=O)ccc1OC(=O)c1cccs1 | -15 | ? | ? | 24µM* | -5% | ?
CCOc1c(CNc2nnnn2C)cccc1OC | 0 | -14% | 60% | -2% | 3% | -12%
O=C(/C=C/c1ccco1)NC(=S)Nc1ccc(N2CCCC2)cc1 | -13 | 10µM* | 35µM* | -12% | 2% | ?
CCCCN(C)CCN1C(=O)C2C(C(=O)Nc3ccc(OC)cc3)C3C=CC2(O3)C1C(=O)NC1CCCCC1 (stereo unspecified) | 4 | 0% | 6% | 7% | -11% | -24%
Cc1cc(C(=O)COc2cccc3cccnc23)c(C)n1C | -2 | 11µM* | -15% | -27% | 5% | -12%[57.1 µM]
Cc1ccc(CN2C(=O)C(O)(c3c(C)[nH]c4ccccc34)c3ccccc32)cc1 (stereo unspecified) | / | 45µM* | ? | / | -9% | ?
Nc1c(C(=O)Nc2ccc(Br)cc2)sc2nc(-c3ccco3)ccc12 | ? | ? | 40% | -21% | -23% | -1%
CCOC(=O)N1CCN(C(=O)CN2C(=O)COc3ccc(C(C)(C)C)cc32)CC1 | / | 38% | -3% | ? | -3% | 89µM*
CCCCc1nc2cc(C(=O)N3CCCCC3CC(=O)OCC)ccc2o1 (stereo unspecified) | 2 | -1% | 27% | 3% | 2% | -6%
OCCN(Cc1ccccc1)CC1CC=CCC1 (stereo unspecified) | / | 79µM* | ? | -3% | 0% | 10µM*
CCOC(=O)c1c(-c2ccc3ccccc3c2)csc1NC(=O)CCCC(=O)O | -2 | -39% | 9% | 24µM* | -13% | -19%
COc1ccccc1N1CCN(CCN2C(=O)CC(=C3c4ccccc4-c4ccccc43)C2=O)CC1 | -4 | / | -15% | -7% | / | 32µM*
COc1cc(OC)c(OC)cc1CN1CCN(Cc2cccn2C)CC1 | 4 | 40µM* | 25µM* | -11% | -2% | 3.5µM*
O=C(COc1ccc(Cl)cc1)Nc1nnc(S(=O)(=O)N2CCCCCC2)s1 | -10 | 1.8µM*! | ? | -7% | -5% | 10µM*!
CC(C)c1ccc(C2c3c(-c4ccccc4O)n[nH]c3C(=O)N2Cc2ccncc2)cc1 (stereo unspecified) | / | -4% | 53% | / | 3% | -30%
Oc1ccc(-c2nc3ccccc3s2)c(O)c1 | 20 | 15% | 84% | -21% | -18% | 13%
COCCN(Cc1ccc(C)c(Br)c1)C(=O)Cn1cnc(S(=O)(=O)N2CCCC2)c1 | 3 | -37% | -17% | 9.5µM* | -29% | ?
O=C(NC(=S)Nc1cc([N+](=O)[O-])ccc1O)c1ccc2c(c1)OCO2 | -25 | ? | ? | -21% | -17% | -34%
COc1ccc(C2=CC3=C(Br)C(=O)C(C)(OC(=O)c4ccc(Cl)nc4)C(=O)C3=CO2)cc1 (stereo unspecified) | ? | 56µM* | 50µM* | 12µM* | -4% | 79µM*
COCCNC(=O)/C(C#N)=C/C=C/c1ccccc1 | -6 | -12% | 28% | -15% | -4% | -6%
COc1cccc(-c2sc3ccccc3c2-c2ccc(OCCN(C)C)cc2)c1 | 25 | / | ? | 3% | -7% | 45µM*
COc1cc2c(cc1OC)C(NNC(=O)c1ccc(Br)o1)=NC(C)(C)C2 | 2 | -21% | 29% | -1% | 0% | 4%
Oc1cccc(Nc2ccccc2)c1 | 2 | ? | -9% | -2% | ? | -31%
O=C(CSc1nnnn1C1CCCCC1)N1CCCC1 | -4 | 13% | 9% | -10% | -3% | -5%
SMILES | PI5P4K alpha inh | BAZ2B block | HP1b chromo inh | PLK1 PBD inh | KAT2A inh | JMJD2A Tudor
COc1ccc(-n2nc(C(=O)NCCc3ccc(Cl)cc3)c3c4ccccc4n(C)c3c2=O)cc1 | / | / | 27% | / | -1% | 6%
Cc1ccccc1C(O)c1ccccn1 (stereo unspecified) | / | 1% | 12% | -4% | -3% | -18%
C/C(=N\NC(=O)CSCc1ccccc1Cl)c1cc(O)ccc1O | -2 | 40µM* | ? | -2% | 1% | ?
CC(=O)/C(N=Nc1cccc(C(F)(F)F)c1)=C(\C)O | 8 | -17% | 25% | 2% | 1% | -18%
CCOc1ccc(-n2c(C)cc(/C=N/N(C)C)c2C)cc1 | -8 | ? | -18% | -23% | -12% | 45µM*
CCOC(=O)c1sc2ncn(CC(=O)Nc3ccc(N(C)C)cc3)c(=O)c2c1C | / | 0% | 24% | / | -1% | -2%
Cc1ccc(NC(=O)Cn2ncc(Cl)c(Cl)c2=O)cc1S(=O)(=O)N1CCCCC1 | -58* | 0% | 15% | -17% | -23% | -27%
Cc1ccc(/C=C/C(=O)O)cc1S(=O)(=O)N(CCO)CCO | -59* | -28% | 52% | -8% | -5% | 8%
Brc1ccc(C2=Nn3c(nnc3-c3cccnc3)SC2)s1 | -4 | 0% | 34% | -11% | -17% | 50µM*
Cc1ccc(NC(=O)CNCc2ccc(Cl)cc2Cl)cc1S(=O)(=O)N(C)C | 2 | 25µM* | 35µM* | -6% | -1% | 20µM*
CCn1cc(CN2CCc3c([nH]c4ccccc34)C2c2cccc(OC)c2)c(C)n1 (stereo unspecified) | 3 | 79µM* | -21% | -2% | -19% | ?
CC#CCCC(=O)N1C=Cc2ccccc2C1C#N (stereo unspecified) | -20 | -1% | ? | 12µM* | -1% | -15%[11.4 µM]
CC(C)(C)OC(=O)N/N=C\c1ccc(OC(=O)c2ccco2)cc1 | -30 | 18% | -12% | 24µM* | -8% | 32µM*
COc1cccc(C(=O)N2CCN(C(=O)c3cccc(F)c3)CC2)c1 | 3 | -11% | 41% | -3% | 0% | -5%
C#CCOCCOCCOCCNc1nc(N2CCN(C(=O)[C@H](CCCCN)n3cc([C@@H](N)CC(C)C)nn3)CC2)nc(N2CCN(C(=O)[C@H](CCCCN)n3cc([C@@H](N)CC(C)C)nn3)CC2)n1 | -13 | ? | 26% | -6% | 0% | -35%
COc1cccc2c1CCC1=CC(=O)CCC12C (stereo unspecified) | 3 | / | 41% | 2% | / | -12%
